The source of these data is PubChem BioAssay AID504832 (National Center for Advancing Translational Sciences (NCATS), 2011).

The whole screen tested about 310,000 compounds, of which about 18,000 (5.8%) were called active. Inconclusive results (about 22%) are left out. Calls come from the whole dose curve; as a rule, active = well fitted inhibition curve with a large enough effect; inconclusive = small, poorly fitted or top-dose-only effect, or another doubt; inactive = no such curve, though single readings can be large or run the other way. What follows is part of a selection rich in actives, with near analogues and random picks from the rest. A call without a number means that no potency is given here.
Potency is the fitted concentration of half-maximal effect.

The nature of this assay: Primary qHTS for delayed death inhibitors of the malarial parasite plastid, 48 hour incubation. The conditions noted are these: P. falciparum luciferase growth in erythrocytes; series mostly up to 28.7 µM. In a few lines: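 Growth was read as firefly luciferase luminescence after a 48 h, 37 C, 5% CO2 exposure of compounds to reporter-bearing P. falciparum cultures (0.1% parasitemia, 2% hematocrit final) in Albumax-supplemented RPMI 1640.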
For orientation: In qHTS, concentration-response curves come from the screen itself.
On to `CC(C)CC(O)C1CCN(C(=O)CCc2nnc(-c3ccc4c(c3)OCO4)o2)CC1` (stereo not drawn), for which the Potency result is “inactive”.
Next, `N#Cc1ccc(OCC(=O)NC(=O)NC2CCS(=O)(=O)C2)cc1` (stereo not drawn): “inactive”; `Cc1cc(C(=O)COc2ccccc2Cl)c(C)n1C1CC1`: “inactive”; `CCN(CC(=O)NCc1ccco1)S(=O)(=O)c1ccc(F)cc1`: “inactive”.
Next, `Cc1c(C(C)CCCO)oc(=O)c2c1Oc1c(C)c(C(C)C[C@@H](C)O)oc(=O)c1C2` (stereo partly drawn): “inactive”; `Cn1cccc1C(=O)N1CCc2ccccc2C1`: “inactive”.
Regarding `CC1CCN(C(=O)Cn2nnnc2CN2CCOCC2)CC1`, the Potency entry was “inactive”.
Next, `Cc1cccc(N2CCN(C(=O)c3ccccc3NC(=O)C3CCCCC3C(=O)O)CC2)c1` (stereo not drawn): “inactive”; `CSc1ccc(NC(=O)/C=C/C(=O)O)cc1`: “inactive”.
Next, `Cc1cccc(N2CCN(c3ccc(NC(=O)/C=C\C(=O)O)cc3)CC2)c1`: 8.28 µM (active); `Cc1ccc2oc(C(=O)N3CCN(C)C[C@@H]3C(C)C)c(C)c2c1`: “inactive”; `CC1=CC(=Cc2sc3ccccc3[n+]2C)C=C(C)O1`: 0.928 µM (active).
Next, `Cc1ccc(-c2noc(CNC(=O)c3ccoc3C)n2)cc1`: “inactive”; `O=C(NCc1ccccc1Cl)C1CCN(S(=O)(=O)c2cccc3nonc23)CC1`: “inactive”; `O=C(NCc1ccncc1)C1CCCN(S(=O)(=O)c2ccc(Br)cc2)C1` (stereo not drawn): “inactive”.
In the case of `CCc1ccc(NC(=O)Nc2ccncc2)cc1`, the Potency is 13.1 µM (active).
With `CCc1ccc(NC(=O)N[C@H](C(=O)O)C(C)CC)cc1` (stereo partly drawn), the Potency result is “inactive”.
Next, `O=C(NCc1ccccn1)Nc1ccc(F)cc1`: “inactive”; `O=C(Nc1ccncc1)Nc1ccc(F)cc1`: 6.57 µM (active).
Next, `O=C(Nc1ccncc1)c1c(F)cccc1F`: “inactive”; `CC(C)CC(=O)Nc1ccc(Cc2ccncc2)cc1`: “inactive”; `CCCOc1ccc(Cc2c(O)nc(N)[nH]c2=O)cc1C`: “inactive”.
Next, `CN(C)CCCO/N=C(\c1ccccc1)c1ccncc1`: “inactive”; `COc1cc(OC)nc(N/N=C(\c2ccccc2)c2ccncc2)n1`: 14.7 µM (active); `COc1cc(OC)nc(NC(=O)CCl)n1`: “inactive”.
In the case of `CC(=O)N(C)c1ccc(NC(=O)Nc2cccc3ccccc23)cc1`, the Potency result is “inactive”.
Next, `CNC(=O)c1sc(Nc2ccc(OCc3ccccc3)cc2)nc1C`: “inactive”; `Cn1cncc1COC(=O)c1ccc(Cl)cc1`: “inactive”; `COc1cc(OC)cc(C(=O)NCCSCc2ccc(Cl)cc2)c1`: “inactive”.
Next, `COc1ccccc1N1CC(C(=O)NCCN2C(=O)S/C(=C\c3cccnc3)C2=O)CC1=O` (stereo not drawn): “inactive”.
Next, `Cc1ccc(C2Nc3cccc4cccc(c34)N2)cc1`: “inactive”; `Brc1ccccc1C1Nc2cccc3cccc(c23)N1`: 13.1 µM (active); `C/C(=C\c1ccco1)C1Nc2cccc3cccc(c23)N1`: “inactive”.
